This is part of a sample that, as a whole, favours compounds with a hit. Of some 79,000 tested, about 15% had one in any assay. A number with no mark means an inactive call. Calls of active or inactive are those of the source. Rule as the data show it: active = growth inhibition above about 70%; inactive = the rest.

The text below walks through data of PubChem BioAssay (NCI).

This experiment is described as follows: NCI Yeast Anticancer Drug Screen. Data for the wt2 strain (AID 169).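 Also: 0% = growth of vehicle-treated yeast cultures.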 The settings on record: S. cerevisiae wt2 strain growth inhibition, active compounds read high. The method, then: Growth inhibition of yeast strains with defined genetic alterations is measured as a screen for potential anti-cancer activity. Selected strains with alterations in DNA damage repair or cell cycle control were exposed to compounds and growth inhibition was measured relative to vehicle treated controls. The strain used in this assay is wt2

As to `c1ccc2[nH]c(-c3cscn3)nc2c1`, the growth inhibition (at 1.2 µM) is -3%; the growth inhibition (at 3.7 µM) was -3%; the growth inhibition (at 11.0 µM) was -6%; the growth inhibition (at 33.0 µM) is -5%; the growth inhibition (at 100.0 µM) is 0%.

Turning to `CNC(=O)OCc1c(COC(=O)NC)c(-c2ccc(Cl)c(Cl)c2)n2c1SCC2`, the growth inhibition was -1% (at 1.2 µM); -2% (at 3.7 µM); -2% (at 11.0 µM); -5% (at 33.0 µM); 25% (at 100.0 µM).

For `COC(=O)C1(C)CCc2c(ccc3ccccc23)C1=O` (stereo not given), the growth inhibition (at 1.2 µM) is -5%; the growth inhibition (at 3.7 µM) was -2%; the growth inhibition (at 11.0 µM) was 9%; the growth inhibition (at 33.0 µM) was -5%; the growth inhibition (at 100.0 µM) was 80% (active).

In the case of `O/N=C\c1c(O)ccc2ccccc12`, the growth inhibition is, setting by setting: (at 1.2 µM) -4%; (at 3.7 µM) -2%; (at 11.0 µM) -7%; (at 33.0 µM) 1%; (at 100.0 µM) 55%.

With `C=C1CC(CCCl)(c2ccccc2)OC1=O` (stereo not given), the growth inhibition reads like this: (at 1.2 µM) -22%; (at 3.7 µM) -20%; (at 11.0 µM) 38%; (at 33.0 µM) 95% (active); (at 100.0 µM) 95% (active).

As to `CCO/C(C)=C(/C#N)C(N)=S`, the growth inhibition (at 1.2 µM) was -1%; the growth inhibition (at 3.7 µM) was -2%; the growth inhibition (at 11.0 µM) was 0%; the growth inhibition (at 33.0 µM) was 1%; the growth inhibition (at 100.0 µM) was 1%.

On to `CS(=O)(=O)SCc1ccc([N+](=O)[O-])cc1`, for which the growth inhibition was -1% (at 1.2 µM); -3% (at 3.7 µM); 69% (at 11.0 µM); 99% (active) (at 33.0 µM); 97% (active) (at 100.0 µM).

Turning to `CCN(CC)Cc1cc(Nc2c3ccccc3nc3c2[nH]c2ccccc23)cc(CN(CC)CC)c1O`, the growth inhibition is -1% (at 1.2 µM); -2% (at 3.7 µM); -4% (at 11.0 µM); -2% (at 33.0 µM); 1% (at 100.0 µM).
